Assay results: ChEMBL document CHEMBL3988442, “University of Dundee, Small-Polar-MMV Screening Library” (2021)
For some of these results: Measured potencies and affinities stand elsewhere.

Assays:
Set-up in all cases: scale not given: direction of the effect not stated beside the values
[1] = biological target: Protein translocase subunit SecA (Escherichia coli (strain K12)) (UniProt P10408); test: Assay to Identify E. coli SecA ATPase Inhibitors; type: functional; conditions: 30 µM
[2] = biological target: T1, Ubiquitin-activating enzyme e1, putative (Leishmania donovani (strain BPK282A1)) (UniProt E9BSI1); test: Leishmania donovani Ubiquitin Activating Enzyme (LdE1); type: functional; conditions: 30 µM
T1 sequence (whole entry): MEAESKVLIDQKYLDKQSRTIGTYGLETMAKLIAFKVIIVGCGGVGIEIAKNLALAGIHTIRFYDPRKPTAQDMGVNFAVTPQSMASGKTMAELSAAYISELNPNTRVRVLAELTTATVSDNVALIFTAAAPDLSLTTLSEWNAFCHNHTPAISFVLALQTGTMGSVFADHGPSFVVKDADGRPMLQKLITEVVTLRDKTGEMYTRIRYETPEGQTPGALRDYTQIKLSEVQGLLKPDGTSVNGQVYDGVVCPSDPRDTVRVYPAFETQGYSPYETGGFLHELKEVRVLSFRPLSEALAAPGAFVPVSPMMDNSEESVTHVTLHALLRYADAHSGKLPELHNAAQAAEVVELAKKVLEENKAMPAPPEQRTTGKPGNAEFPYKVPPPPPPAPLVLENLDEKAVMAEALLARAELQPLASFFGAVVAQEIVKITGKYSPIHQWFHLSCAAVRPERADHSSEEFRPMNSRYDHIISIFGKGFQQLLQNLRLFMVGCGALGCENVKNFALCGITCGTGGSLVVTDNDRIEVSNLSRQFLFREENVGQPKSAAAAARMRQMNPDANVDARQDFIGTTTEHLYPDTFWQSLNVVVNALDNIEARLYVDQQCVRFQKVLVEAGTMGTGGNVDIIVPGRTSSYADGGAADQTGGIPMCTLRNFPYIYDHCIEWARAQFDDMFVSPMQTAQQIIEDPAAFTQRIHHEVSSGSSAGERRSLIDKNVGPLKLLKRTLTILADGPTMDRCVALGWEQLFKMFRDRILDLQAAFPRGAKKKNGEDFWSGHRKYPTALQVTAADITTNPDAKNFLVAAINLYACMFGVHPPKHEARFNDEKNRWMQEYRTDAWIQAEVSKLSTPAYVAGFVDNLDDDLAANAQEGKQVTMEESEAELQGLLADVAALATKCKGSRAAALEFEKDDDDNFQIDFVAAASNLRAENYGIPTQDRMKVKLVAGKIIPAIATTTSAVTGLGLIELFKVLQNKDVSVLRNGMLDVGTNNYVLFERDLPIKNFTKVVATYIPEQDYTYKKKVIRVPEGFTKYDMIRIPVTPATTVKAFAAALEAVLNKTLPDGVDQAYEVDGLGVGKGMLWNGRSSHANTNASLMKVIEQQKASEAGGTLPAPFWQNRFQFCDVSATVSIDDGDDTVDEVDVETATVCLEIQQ

[3] = biological target: AMP-activated protein kinase, AMPK (Homo sapiens) (UniProt P54646+O43741+P54619+Q9UGJ0+Q9Y478+Q13131+Q9UGI9); test: AMP-dependent Kinase enzyme assay. An in vitro enzyme assay that detects ADP turnover that is directly proportional to AMPK activity. This uses naive AMPK that is activated during the assay with MK-8722; type: functional; conditions: 30 µM
[4] = biological target: Sialic acid-binding Ig-like lectin 9 (Homo sapiens) (UniProt Q9Y336); test: Hs-Siglec9 ALPHAscreen SOP 20170721; conditions: 10 µM
Sequence of Sialic acid-binding Ig-like lectin 9 (Homo sapiens) (Q9Y336 whole entry): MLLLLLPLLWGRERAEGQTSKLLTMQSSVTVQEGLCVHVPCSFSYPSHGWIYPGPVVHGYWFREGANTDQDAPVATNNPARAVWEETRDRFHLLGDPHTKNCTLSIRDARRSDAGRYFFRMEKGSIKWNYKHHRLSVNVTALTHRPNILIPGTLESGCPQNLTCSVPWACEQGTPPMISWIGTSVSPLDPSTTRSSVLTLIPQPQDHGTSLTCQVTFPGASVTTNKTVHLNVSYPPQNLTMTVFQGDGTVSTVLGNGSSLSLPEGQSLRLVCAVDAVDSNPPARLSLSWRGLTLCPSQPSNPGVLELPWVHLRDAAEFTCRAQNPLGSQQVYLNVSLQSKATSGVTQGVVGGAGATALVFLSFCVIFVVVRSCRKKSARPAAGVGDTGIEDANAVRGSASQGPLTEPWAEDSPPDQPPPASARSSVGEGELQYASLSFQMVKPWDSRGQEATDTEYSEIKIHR

[5] = test system: Trypanosoma cruzi; test: Trypanosoma cruzi phosphomannomutase and mannose-1-phosphate guanylyltransferase assay; type: functional; conditions: 10 µM
[6] = biological target: T2, Arginase-2, mitochondrial (Homo sapiens) (UniProt P78540); test: in vitro enzyme assay to detect the production of urea directly proportional to the activity of Arginase II; type: functional; conditions: 33.3 µM; also: in the data most compounds retested in dose-response had high values
T2 sequence (whole entry): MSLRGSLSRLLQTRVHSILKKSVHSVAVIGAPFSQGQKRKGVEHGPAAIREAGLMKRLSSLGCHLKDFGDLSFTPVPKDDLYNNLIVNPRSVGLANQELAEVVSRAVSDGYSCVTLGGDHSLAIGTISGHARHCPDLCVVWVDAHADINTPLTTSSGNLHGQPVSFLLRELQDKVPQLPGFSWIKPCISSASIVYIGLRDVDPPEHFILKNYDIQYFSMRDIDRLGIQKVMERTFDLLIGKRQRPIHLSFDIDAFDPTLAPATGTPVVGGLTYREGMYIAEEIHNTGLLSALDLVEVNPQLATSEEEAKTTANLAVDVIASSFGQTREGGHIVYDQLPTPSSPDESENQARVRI

[7] = biological target: T3, Proteasome subunit beta (Trypanosoma cruzi) (UniProt O96673); test: Trypanosoma cruzi proteasome chymotrypsin-like activity (TcProtChymo) assay.; also: in the data most compounds retested in dose-response had high values; type: functional; conditions: 9.37 µM
T3 sequence (whole entry): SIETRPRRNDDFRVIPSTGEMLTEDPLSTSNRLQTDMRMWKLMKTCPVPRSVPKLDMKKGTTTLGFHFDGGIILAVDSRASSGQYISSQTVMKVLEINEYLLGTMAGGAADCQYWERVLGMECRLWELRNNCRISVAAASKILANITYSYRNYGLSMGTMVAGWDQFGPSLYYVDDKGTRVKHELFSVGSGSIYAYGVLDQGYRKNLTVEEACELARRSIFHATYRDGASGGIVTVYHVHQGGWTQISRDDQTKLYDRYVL

[8] = species on record: Homo sapiens; test: To identify inhibition of the IFN signalling (Jak-Stat) pathway via expression of an eGFP reporter gene under the control of an IFN-stimulated response element (ISRE) containing MxA promoter.; type: functional; conditions: 30 µM
[9] = biological target: T4, Tyrosyl-tRNA synthetase, putative (Trypanosoma cruzi (strain CL Brener)) (UniProt Q4DSP6); test: Trypanosoma cruzi tyrosyl tRNA synthetase (TcYRS) _High Tyrosine SOP; type: functional; conditions: 30 µM; also: in the data most compounds retested in dose-response had high values
T4 sequence (whole entry): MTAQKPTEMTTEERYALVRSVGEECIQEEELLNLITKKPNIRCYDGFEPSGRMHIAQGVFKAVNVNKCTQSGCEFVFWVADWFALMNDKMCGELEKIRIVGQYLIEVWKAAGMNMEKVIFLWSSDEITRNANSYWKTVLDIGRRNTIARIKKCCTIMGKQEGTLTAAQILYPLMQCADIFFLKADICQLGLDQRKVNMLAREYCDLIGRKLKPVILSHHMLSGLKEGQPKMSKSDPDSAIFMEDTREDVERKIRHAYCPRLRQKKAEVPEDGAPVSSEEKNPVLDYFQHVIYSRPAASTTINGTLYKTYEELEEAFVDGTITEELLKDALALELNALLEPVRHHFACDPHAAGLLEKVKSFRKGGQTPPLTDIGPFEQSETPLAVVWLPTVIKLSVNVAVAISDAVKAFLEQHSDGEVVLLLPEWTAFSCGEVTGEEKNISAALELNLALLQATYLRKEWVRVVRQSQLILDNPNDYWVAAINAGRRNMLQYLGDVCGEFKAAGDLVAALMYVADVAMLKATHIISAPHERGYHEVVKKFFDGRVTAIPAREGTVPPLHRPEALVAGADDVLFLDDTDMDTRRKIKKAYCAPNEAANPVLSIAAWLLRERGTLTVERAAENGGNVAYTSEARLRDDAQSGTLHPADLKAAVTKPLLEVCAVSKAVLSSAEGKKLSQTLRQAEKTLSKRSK

[10] = biological target: T4, Tyrosyl-tRNA synthetase, putative (Trypanosoma cruzi (strain CL Brener)); test: Trypanosoma cruzi tyrosyl tRNA synthetase (TcYRS) SOP; type: functional; conditions: 30 µM
[11] = biological target: Chromo domain-containing protein 1 (Saccharomyces cerevisiae (strain ATCC 204508 / S288c) (Baker's yeast)) (UniProt P32657); test: ScCHD-1 Enzyme Inhibition Assay; type: functional; conditions: 30 µM; also: in the data most compounds retested in dose-response had high values
Sequence of Chromo domain-containing protein 1 (Saccharomyces cerevisiae (strain ATCC 204508 / S288c) (Baker's yeast)) (P32657 whole entry, the tested form may be a part): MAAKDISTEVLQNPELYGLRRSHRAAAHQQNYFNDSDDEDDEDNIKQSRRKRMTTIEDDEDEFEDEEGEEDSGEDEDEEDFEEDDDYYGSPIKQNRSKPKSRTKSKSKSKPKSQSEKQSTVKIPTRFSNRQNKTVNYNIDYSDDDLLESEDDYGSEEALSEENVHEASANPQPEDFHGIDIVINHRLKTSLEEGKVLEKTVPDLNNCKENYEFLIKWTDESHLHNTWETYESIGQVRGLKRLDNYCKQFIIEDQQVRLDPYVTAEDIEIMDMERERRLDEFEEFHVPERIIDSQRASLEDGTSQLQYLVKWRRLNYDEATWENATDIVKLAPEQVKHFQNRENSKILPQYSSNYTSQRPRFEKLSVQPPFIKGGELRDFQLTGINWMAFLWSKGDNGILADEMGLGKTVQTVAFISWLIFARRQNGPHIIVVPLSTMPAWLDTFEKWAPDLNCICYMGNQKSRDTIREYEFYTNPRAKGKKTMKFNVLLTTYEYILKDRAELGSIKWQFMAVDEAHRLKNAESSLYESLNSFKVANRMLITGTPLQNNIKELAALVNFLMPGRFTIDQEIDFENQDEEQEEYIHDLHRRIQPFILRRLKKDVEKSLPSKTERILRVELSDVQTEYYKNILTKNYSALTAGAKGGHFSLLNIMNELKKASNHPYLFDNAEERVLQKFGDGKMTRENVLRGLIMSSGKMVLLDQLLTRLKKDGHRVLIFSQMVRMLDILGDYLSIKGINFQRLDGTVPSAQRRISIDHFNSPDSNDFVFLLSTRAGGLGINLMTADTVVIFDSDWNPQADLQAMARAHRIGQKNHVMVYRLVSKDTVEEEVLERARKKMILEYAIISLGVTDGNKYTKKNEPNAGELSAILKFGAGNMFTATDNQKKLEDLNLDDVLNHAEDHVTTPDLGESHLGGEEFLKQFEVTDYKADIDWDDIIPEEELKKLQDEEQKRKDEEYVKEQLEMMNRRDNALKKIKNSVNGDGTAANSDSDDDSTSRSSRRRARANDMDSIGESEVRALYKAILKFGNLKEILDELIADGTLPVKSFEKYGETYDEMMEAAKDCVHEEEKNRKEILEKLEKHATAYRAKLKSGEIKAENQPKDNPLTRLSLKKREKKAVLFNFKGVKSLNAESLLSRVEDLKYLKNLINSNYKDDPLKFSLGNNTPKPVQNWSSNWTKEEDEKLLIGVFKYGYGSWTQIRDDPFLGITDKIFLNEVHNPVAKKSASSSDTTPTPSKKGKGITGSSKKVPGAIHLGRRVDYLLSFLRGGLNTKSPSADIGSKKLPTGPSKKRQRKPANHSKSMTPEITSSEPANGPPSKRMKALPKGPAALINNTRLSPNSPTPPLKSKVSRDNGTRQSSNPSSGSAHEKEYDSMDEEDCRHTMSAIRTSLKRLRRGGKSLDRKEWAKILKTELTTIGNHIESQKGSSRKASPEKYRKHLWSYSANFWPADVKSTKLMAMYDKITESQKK

Sequence of Protein translocase subunit SecA (Escherichia coli (strain K12)) (P10408 whole entry): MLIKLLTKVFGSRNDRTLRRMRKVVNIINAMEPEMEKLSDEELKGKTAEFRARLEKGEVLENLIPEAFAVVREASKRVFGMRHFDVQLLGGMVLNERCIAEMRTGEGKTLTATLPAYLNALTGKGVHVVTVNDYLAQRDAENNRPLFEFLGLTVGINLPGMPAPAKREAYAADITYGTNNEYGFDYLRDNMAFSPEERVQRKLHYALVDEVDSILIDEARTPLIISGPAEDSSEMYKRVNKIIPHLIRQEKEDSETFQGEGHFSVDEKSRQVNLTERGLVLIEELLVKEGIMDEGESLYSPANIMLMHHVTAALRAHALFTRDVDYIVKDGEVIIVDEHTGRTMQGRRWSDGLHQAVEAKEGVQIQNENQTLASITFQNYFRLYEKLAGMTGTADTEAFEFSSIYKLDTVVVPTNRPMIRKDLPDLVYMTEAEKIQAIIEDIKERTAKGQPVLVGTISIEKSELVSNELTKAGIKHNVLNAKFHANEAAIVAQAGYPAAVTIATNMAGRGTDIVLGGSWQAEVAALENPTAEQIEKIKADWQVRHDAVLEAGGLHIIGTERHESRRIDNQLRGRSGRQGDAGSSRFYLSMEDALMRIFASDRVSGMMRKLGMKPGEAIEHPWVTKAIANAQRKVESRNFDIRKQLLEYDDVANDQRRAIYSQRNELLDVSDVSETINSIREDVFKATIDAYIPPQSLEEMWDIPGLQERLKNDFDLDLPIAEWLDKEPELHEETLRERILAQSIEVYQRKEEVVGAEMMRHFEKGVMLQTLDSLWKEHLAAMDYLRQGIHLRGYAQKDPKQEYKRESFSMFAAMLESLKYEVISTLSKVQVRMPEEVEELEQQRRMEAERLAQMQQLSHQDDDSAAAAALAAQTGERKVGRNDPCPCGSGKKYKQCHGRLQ

Structure (SMILES)	Percent Effect [1] [%]	Percent Effect [2] [%]	Percent Effect [3] [%]	Percent Effect [4] [%]	Percent Effect [5] [%]	Percent Effect [6] [%]	Percent Effect [7] [%]	Percent Effect [8] [%]	Percent Effect [9] [%]	Percent Effect [10] [%]	Percent Effect [11] [%]
O=C(COc1coc(CN2CCCCC2)cc1=O)Nc1ccc(Cl)cc1	-3.05	1.33	4.41	7	-0.982	-7.92	6.1	-11.6	6.35	10.3	0.832
Cc1noc(CN2CCN(Cc3cccs3)CC2)n1	-0.284	15.6	3.17	-3.65	-5.24	4.27	0.845	22.4	6.8	19.5	-5.19
Cc1ccc(N2CCCN(C(=O)C3(C#N)CCCCC3)CC2)nn1	-6.11	5.26	-4.48	3.79	6.39	1.53	0.668	-2.34	5.39	0	-14.5
CCCOc1cccc(CNC(=O)CN2CCN(C)CC2C)c1 (stereo unspecified)	-1.3	13.5	-7.22	15	1.02	-6.47	1.98	14.1	3.96	15.8	-9.26
c1csc(CN2CCO[C@H]3[C@H](OCCN4CCCC4)CC[C@@H]32)n1	-4.05	7.79	0.971	16	-0.885	-57.9	8.15	10.2	2.15	11.1	-0.273
CCN1CCC(NC(=O)CN2CCCC2Cn2cncn2)CC1 (stereo unspecified)	-0.772	6.33	-1.15	-1.21	-5.64	0.645	8.92	4.26	3.12	2.53	-22.4
Cc1ccc(CNC(CN2CCN(C)CC2)c2ccccc2)cc1 (stereo unspecified)	-5.66	8.11	-8.66	-0.353	-2.05	-1.74	7.64	13.4	3.23	8.64	-3.22
COc1ccc2c(c1)CN(Cc1nc3ccsc3c(=O)[nH]1)CC2	-2.79	-5.06	-0.628	14.2	-1.79	1.9	2.05	24.5	3.45	1.27	21.3
Cc1cc(F)ccc1OC1(C(=O)O)CCN(Cc2ccncc2)CC1	-4.32	16	-6.71	19.8	3.21	13.5	11.7	10	10.4	21	-4.33
CCN(CC)C(=O)CCNC(=O)Cc1nc(-c2ccco2)oc1C	-7.31	-2.67	-3.57	-1.71	-5.75	-0.521	17.3	-3.68	-1.64	3.7	-7.39
O=C(NCCCN1CCOCC1)c1cc(-c2ccc3c(c2)CCO3)n[nH]1	-5.47	-20	-0.583	0.426	2.36	-15	12.2	-4.93	1.06	-2.56	-5.21
